# Inconclusive results are not listed. A call without a number means that no potency is given here. Active and inactive are the calls of the source. Unless noted, calls follow the shape of the full dose curve.
# Columns and labels:
# [1] = qHTS assay for small molecule agonists of retinoid X receptor alpha signaling (AID 588544); details: HEK293T RXRa-UAS-bla, beta-lactamase reporter, 18 h; 530 nm emission
# [2] = target: Retinoic acid receptor RXR-alpha (Homo sapiens) (UniProt P19793); assay: as above; details: HEK293T RXRa-UAS-bla, beta-lactamase reporter, 18 h; series mostly up to 76.7 µM
# Sequence of Retinoic acid receptor RXR-alpha (Homo sapiens) (P19793 whole entry, looked up): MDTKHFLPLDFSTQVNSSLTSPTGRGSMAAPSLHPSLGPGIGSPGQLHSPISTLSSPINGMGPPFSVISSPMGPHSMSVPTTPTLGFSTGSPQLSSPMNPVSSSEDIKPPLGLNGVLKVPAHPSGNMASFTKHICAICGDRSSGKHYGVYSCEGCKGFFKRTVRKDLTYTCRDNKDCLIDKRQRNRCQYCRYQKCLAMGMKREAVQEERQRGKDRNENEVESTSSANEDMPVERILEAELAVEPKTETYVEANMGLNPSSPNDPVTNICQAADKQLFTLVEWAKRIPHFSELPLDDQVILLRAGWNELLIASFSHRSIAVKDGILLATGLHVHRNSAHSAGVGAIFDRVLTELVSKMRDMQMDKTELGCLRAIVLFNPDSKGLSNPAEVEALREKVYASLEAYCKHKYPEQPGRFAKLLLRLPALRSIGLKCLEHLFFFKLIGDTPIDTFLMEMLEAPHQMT
# [3] = target: Thyroid hormone receptor beta (Homo sapiens) (UniProt P10828); assay: qHTS assay for small molecule agonists of thyroid hormone receptor beta signaling (AID 588545); details: TR-UAS-bla GripTite HEK 293, beta-lactamase ratio, agonist mode, 18 h, percent of T3 response, DMSO as zero; series mostly up to 76.7 µM
# Sequence of Thyroid hormone receptor beta (Homo sapiens) (P10828 whole entry, looked up): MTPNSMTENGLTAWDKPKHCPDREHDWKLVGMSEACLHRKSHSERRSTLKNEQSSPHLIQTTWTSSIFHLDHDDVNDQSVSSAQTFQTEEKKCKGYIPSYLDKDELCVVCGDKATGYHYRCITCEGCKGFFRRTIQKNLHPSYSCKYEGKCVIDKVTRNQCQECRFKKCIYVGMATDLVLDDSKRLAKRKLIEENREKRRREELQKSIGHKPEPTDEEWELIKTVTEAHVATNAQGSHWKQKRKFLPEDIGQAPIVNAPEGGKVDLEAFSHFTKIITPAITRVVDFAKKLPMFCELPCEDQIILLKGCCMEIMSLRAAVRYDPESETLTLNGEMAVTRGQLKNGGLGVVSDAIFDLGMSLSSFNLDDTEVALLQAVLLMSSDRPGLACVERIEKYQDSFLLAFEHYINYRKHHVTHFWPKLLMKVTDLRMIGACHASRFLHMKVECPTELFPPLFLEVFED
# Outline: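 Cells (2500/well) were seeded, incubated 4 hrs at 37 C, dosed with a compound series, incubated 18 hrs, loaded with CCF4 dye for 2 hrs at RT, then read for fluorescence. Data were scaled between DMSO (0%) and 10 nM T3 (100%).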
# [4] = qHTS assay for small molecule antagonists of retinoid X receptor alpha signaling (AID 588546; active = well fitted inhibition curve with a large enough effect in the signal ratio, with a control signal flat, not every such curve was filed as active; the % refers to the signal ratio;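 also: cells stimulated with 9-cis-retinoic acid as agonist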); details: HEK293T RXRa-UAS-bla, beta-lactamase ratio, antagonist mode; measured here: W530 green channel, cytotoxicity proxy
# Outline: (§1)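 Beta-lactamase reporter inhibition, read as CCF4 fluorescence ratio (ex 405, em 460/530 nm) after 2 h at RT. HEK293T UAS-bla cells, 2500/well, were stimulated with 9-cis-RA at 500 or 100 nM final alongside test compound for 18 h at 37 C.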
# [5] = target: Retinoic acid receptor RXR-alpha (Homo sapiens) (UniProt P19793); assay: as above; details: HEK293T RXRa-UAS-bla, beta-lactamase ratio, antagonist mode
# Outline: as §1
# [6] = target: Thyroid hormone receptor beta (Homo sapiens) (UniProt P10828); assay: qHTS assay for small molecule antagonists of thyroid hormone receptor beta signaling (AID 588547; active = well fitted inhibition curve with a large enough effect in the signal ratio, with a control signal flat, not every such curve was filed as active; the % refers to the signal ratio;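 also: cells stimulated with 0.4 nM T3 agonist during compound exposure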); details: TR-UAS-bla HEK293, beta-lactamase ratio, antagonist mode, 18 h
# Outline: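 Inhibition of T3-driven (0.4nM final) beta-lactamase reporter activity was measured over 0.59 nM to 92 uM compound after 18 h at 37 C. The cells were GripTite HEK293 TR-UAS-bla in charcoal/dextran-stripped serum, with CCF4 ratio read-out and IC50 from Hill fits.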
# [7] = target: Voltage-gated inwardly rectifying potassium channel KCNH2 (Homo sapiens) (UniProt Q12809); assay: qHTS Assay for Small Molecule Inhibitors of the Human hERG Channel Activity (AID 588834; active = well fitted curve in the direction sought with a large enough effect; an effect the other way counts as inactive or inconclusive;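 also: top concentration of the series differs between compounds; lower thallium flux fluorescence means stronger hERG block; nearly all actives have a fitted effect of over 50% in size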); details: U2OS BacMam hERG, FluxOR thallium flux fluorescence; series mostly up to 92.2 µM
# Sequence of Voltage-gated inwardly rectifying potassium channel KCNH2 (Homo sapiens) (Q12809 whole entry, looked up): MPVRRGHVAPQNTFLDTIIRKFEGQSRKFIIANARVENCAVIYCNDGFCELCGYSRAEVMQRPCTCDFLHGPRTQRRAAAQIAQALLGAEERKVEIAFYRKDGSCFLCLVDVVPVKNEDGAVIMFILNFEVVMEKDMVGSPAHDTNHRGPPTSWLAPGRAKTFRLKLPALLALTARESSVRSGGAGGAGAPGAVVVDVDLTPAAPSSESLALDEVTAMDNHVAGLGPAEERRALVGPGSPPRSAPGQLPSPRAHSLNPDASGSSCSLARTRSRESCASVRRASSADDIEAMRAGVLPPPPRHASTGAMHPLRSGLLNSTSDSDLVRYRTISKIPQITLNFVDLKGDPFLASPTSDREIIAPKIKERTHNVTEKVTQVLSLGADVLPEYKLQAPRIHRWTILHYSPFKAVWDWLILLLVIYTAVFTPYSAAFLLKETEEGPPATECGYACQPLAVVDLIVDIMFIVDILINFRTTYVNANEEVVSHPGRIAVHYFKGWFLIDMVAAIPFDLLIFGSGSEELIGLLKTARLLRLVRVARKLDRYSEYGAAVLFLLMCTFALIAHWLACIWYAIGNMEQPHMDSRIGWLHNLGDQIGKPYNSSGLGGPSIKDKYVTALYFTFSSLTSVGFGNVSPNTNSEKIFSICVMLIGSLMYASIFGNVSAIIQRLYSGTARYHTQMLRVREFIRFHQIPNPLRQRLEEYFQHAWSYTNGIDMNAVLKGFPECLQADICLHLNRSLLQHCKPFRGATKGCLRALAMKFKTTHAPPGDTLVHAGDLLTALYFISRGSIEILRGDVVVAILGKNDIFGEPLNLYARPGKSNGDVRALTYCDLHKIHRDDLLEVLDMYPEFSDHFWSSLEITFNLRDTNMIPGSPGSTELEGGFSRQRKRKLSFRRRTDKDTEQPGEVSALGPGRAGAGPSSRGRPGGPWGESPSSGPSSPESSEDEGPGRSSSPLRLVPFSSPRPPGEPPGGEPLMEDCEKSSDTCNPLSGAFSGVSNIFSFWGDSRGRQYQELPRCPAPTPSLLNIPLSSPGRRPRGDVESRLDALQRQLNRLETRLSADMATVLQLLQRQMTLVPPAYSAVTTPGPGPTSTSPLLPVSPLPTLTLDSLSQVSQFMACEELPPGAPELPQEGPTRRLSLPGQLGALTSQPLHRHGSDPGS
# Outline: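 Homogeneous FluxOR thallium flux assay using hERG-expressing U2OS cells (BacMam). Compound treatment about 10 minutes preceded stimulation; reduced fluorescence taken as channel block.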
# [8] = qHTS assay for small molecule agonists of the antioxidant response element (ARE) signaling pathway (AID 651741; active = well fitted activation curve with a large enough effect in the signal ratio; the % refers to the signal ratio); details: HepG2 ARE-bla reporter, beta-lactamase FRET ratio, 16 h; series mostly up to 96 µM
# Outline: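 Beta-lactamase reporter under ARE control in HepG2 cells, 2,000 per well, was induced by 16 h compound treatment at 37 C. Read-out was fluorescence from LiveBLAzer B/G FRET substrate after 2 h at room temperature.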
# [9] = qHTS assay for small molecule activators of the p53 signaling pathway (AID 651743; active = well fitted activation curve with a large enough effect in the signal ratio, not every such curve was filed as active; the % refers to the signal ratio); details: HCT-116 p53RE-bla, beta-lactamase FRET ratio, 16 h; stronger effect = higher value
# Outline: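 After 16 hours compound treatment at 37 C, HCT-116 cells stably expressing p53RE-driven beta-lactamase were loaded with LiveBLAzer B/G FRET substrate for 2 hours at room temperature. Fluorescence intensity served as the p53 activation read-out.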
# [10] = qHTS assay for small molecule activators of the nuclear factor-kappa B (NF-kB) signaling pathway (AID 651749; active = well fitted activation curve with a large enough effect in the signal ratio; the % refers to the signal ratio); details: NF-kB-bla ME-180 cells, beta-lactamase FRET ratio, 16 h; stronger effect = higher value
# Outline: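 Activation measured after 16 hr compound treatment at 37C, 5% CO2, of 2,000 ME-180 cells/well stably expressing an NF-kB response element–driven beta-lactamase reporter, via FRET-disruption fluorescence.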
# [11] = qHTS assay for small molecule disruptors of the mitochondrial membrane potential - 1 hr assay (AID 651754); details: series mostly up to 92.2 µM; also: nearly all actives have a fitted effect of over 35% in size
# Outline: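 Loss of mitochondrial potential shifts the cationic dye from red mitochondrial aggregates to green cytoplasmic monomers. Cells (HepG2) are treated with compound for 1 hr before a 30 min dye incubation at 37C.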
# [12] = qHTS assay for small molecule disruptors of the mitochondrial membrane potential - 5 hr assay (AID 651755); details: JC-1-type ratio dye; series mostly up to 92.2 µM; also: nearly all actives have a fitted effect of over 40% in size
# Outline: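 Membrane-potential dye readout: red aggregate (540 ex/590 em) versus green monomer (490 ex/535 em) fluorescence after 30 min dye loading, following 5 hr compound exposure at 37C of overnight-plated HepG2 cells.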
# [13] = target: Tumor necrosis factor (Homo sapiens) (UniProt P01375); assay: qHTS assay to identify small molecules that stimulate Tumor Necrosis Factor-alpha (TNF-alpha) secretion (AID 651757; active = well fitted curve in the direction sought with a large enough effect in the signal ratio; the % refers to the signal ratio); details: Human cells, HTRF 665/615 ratio; series mostly up to 92.2 µM
# Sequence of Tumor necrosis factor (Homo sapiens) (P01375 whole entry, looked up): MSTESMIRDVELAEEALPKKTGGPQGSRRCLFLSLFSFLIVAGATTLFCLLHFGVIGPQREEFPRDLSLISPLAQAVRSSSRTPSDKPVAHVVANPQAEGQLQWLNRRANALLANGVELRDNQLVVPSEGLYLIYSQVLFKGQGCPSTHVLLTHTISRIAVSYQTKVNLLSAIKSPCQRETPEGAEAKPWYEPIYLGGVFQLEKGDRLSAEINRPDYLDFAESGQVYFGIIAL
# Outline: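 Human monocytic THP-1 cells are plated, treated with compound and held at 37 C for 17 hrs. Labeled anti-TNF-alpha antibody mixture is then added; after 3 hr at room temperature, TR-FRET signal reports secreted TNF-alpha.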
# [14] = qHTS assay to identify small molecules that stimulate interleukin-8 (IL-8) secretion (AID 651758; active = well fitted activation curve with a large enough effect in the signal ratio; the % refers to the signal ratio); details: HTRF ratio (665/615); series mostly up to 92.2 µM
# Outline: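 Secreted IL-8 measured homogeneously by TR-FRET (two labelled anti-IL-8 antibodies, 1-3 h at room temperature) after a 16 h, 37 C compound treatment of THP-1 cells at 2000 cells/well.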
# [15] = qHTS assay for environmental chemicals that activate the Aryl hydrocarbon Receptor (AhR) signaling pathway (AID 651777; active = well fitted curve in the direction sought with a large enough effect; an effect the other way counts as inactive or inconclusive; also: nearly all actives have a fitted effect of over 15% in size); details: 1A2-DRE human hepatoma cells, luciferase, 24 h; activation: stronger effect = higher value
# Outline: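 Quantitative HTS in stably transfected human liver-derived cells whose luciferase gene sits downstream of the CYP1A2 promoter and dioxin response element. After 24 hr exposure at 37 C, One-Glo luminescence was measured.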
# [16] = target: Peroxisome proliferator-activated receptor alpha (Homo sapiens) (UniProt Q07869); assay: qHTS assay for small molecule agonists of the peroxisome proliferator-activated receptor alpha (PPARalpha) signaling pathway (AID 651778; active = well fitted curve in the direction sought with a large enough effect; an effect the other way counts as inactive or inconclusive); details: PathHunter PPARalpha complementation, chemiluminescence, 6 h; stronger effect = higher value
# Sequence of Peroxisome proliferator-activated receptor alpha (Homo sapiens) (Q07869 whole entry, looked up): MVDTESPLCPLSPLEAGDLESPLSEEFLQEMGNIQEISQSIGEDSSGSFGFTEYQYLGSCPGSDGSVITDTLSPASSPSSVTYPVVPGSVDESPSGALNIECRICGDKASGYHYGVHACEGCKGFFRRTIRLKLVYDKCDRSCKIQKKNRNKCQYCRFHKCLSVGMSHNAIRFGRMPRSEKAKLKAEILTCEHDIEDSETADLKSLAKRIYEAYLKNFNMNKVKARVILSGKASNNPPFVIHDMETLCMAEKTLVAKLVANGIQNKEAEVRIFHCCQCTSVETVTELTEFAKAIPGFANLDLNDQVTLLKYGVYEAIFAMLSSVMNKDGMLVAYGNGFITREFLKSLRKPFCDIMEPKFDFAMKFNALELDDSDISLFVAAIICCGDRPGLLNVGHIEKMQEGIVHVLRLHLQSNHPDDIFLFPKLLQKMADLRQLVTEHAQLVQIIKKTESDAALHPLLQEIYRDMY
# Outline: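 Chemiluminescence from complemented enzyme reported PPARalpha activation in cells after 6 hr of compound treatment at 37 C. The detection reagent was incubated for 60 min at room temperature, and compounds were scored as agonists.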
# [17] = target: Nuclear receptor ROR-gamma (Homo sapiens) (UniProt P51449); assay: qHTS assay for small molecule antagonists of the retinoid-related orphan receptor gamma (ROR-gamma) signaling pathway (AID 651802; active = well fitted curve in the direction sought with a large enough effect; an effect the other way counts as inactive or inconclusive;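 also: CHO cells with doxycycline-induced ROR-gamma expression; nearly all actives have a fitted effect of over 60% in size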); details: ROR-gamma antagonist cell reporter assay; series mostly up to 92.2 µM
# Sequence of Nuclear receptor ROR-gamma (Homo sapiens) (P51449 whole entry, looked up): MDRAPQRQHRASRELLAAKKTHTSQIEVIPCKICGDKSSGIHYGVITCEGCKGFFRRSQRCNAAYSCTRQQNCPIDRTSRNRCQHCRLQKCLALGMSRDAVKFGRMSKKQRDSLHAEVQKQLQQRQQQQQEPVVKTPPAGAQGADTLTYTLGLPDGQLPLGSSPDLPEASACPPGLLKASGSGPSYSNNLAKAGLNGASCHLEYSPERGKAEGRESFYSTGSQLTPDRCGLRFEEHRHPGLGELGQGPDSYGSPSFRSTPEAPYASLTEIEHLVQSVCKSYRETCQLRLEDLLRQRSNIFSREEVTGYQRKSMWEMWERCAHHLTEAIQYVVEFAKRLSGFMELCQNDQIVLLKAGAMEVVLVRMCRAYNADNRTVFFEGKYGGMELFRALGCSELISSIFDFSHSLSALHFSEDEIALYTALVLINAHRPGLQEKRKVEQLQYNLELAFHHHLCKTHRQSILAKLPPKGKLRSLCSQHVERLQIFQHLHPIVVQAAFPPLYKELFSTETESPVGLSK
# Outline: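 Steps: cells dispensed; compound or DMSO transferred by pin tool; doxycycline added to induce the ROR response element-driven luciferase; plates held 16hr at 37C; ONE-Glo added and luminescence measured.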
# [18] = qHTS assay for small molecule agonists of the antioxidant response element (ARE) signaling pathway measured by Nrf2-dependant transcriptional activity (AID 720636; active = well fitted curve in the direction sought with a large enough effect in the repeat runs; an effect the other way counts as inactive or inconclusive); details: ARE-luc HepG2, Nrf2 luciferase reporter, 16 h; series mostly up to 92.4 µM
# Outline: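 Quantitative HTS format in HepG2 cells stably expressing an ARE-luciferase reporter; 16 hr compound treatment at 37 C, luciferase signal detected with ONE-Glo.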
# [19] = qHTS assay for small molecule antagonists of the retinoid-related orphan receptor gamma (ROR-gamma) signaling pathway - cell viability counter screen (AID 720652; active = well fitted curve in the direction sought with a large enough effect in the repeat runs; an effect the other way counts as inactive or inconclusive;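 also: CHO reporter cells with doxycycline-induced ROR-gamma expression; compound exposure lasted 16 hr before ATP read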); details: RORgamma reporter cell line viability counter screen; series mostly up to 92.2 µM
# Outline: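 Steps: seed CHO cells bearing TET-inducible ROR and ROR response element-luciferase; rest 5 hr at 37 C; add compound, then doxycycline; incubate 16 hr; add CellTiter-Glo and read luminescence as ATP-based viability.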
# [20] = qHTS assay for small molecule agonists of the antioxidant response element (ARE) signaling pathway measured by Nrf2-dependant transcriptional activity - cell viability counter screen (AID 720653; active = well fitted curve in the direction sought with a large enough effect in the repeat runs; an effect the other way counts as inactive or inconclusive); details: ARE-bla HepG2 viability, CellTiter-Glo ATP luminescence, 16 h; stronger effect = lower value
# Outline: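 Cytotoxicity counter screen: intracellular ATP quantified by CellTiter-Glo luminescence in the same ARE-bla HepG2 plates, after 16 h compound exposure and a 2 h beta-lactamase substrate step.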
Compound,max response [1] [%],outcome [2],outcome [3],max response [4] [%],max response [5],activity change % (negative = inhibition) [6],Potency [7],Potency [8],activation [9],activation [10],Potency [11],Potency [12],Potency [13],Potency [14],activation [15],max response [16],Potency [17],outcome [18],Potency [19],max response [20]
CCCCCCCCN,-7.59,inactive,inactive,2.38,13.9% (inactive),5.95% (inactive),inactive,inactive,-1.65% (inactive),-1.11% (inactive),inactive,inactive,inactive,inactive,1.65% (inactive),-3.65% (inactive),inactive,inactive,inactive,–
CC(O)COC(C)(C)C (stereo unspecified),-7.25,inactive,inactive,0.664,-2.68% (inactive),-13.8% (inactive),inactive,inactive,-6.33% (inactive),-0.964% (inactive),inactive,inactive,inactive,inactive,-0.0727% (inactive),-3.92% (inactive),inactive,inactive,inactive,7.93% (inactive)
CCCOCC(C)OCC(C)O (stereo unspecified),-0.324,inactive,inactive,-4.87,13.7% (inactive),6.45% (inactive),inactive,inactive,-5.61% (inactive),-1.44% (inactive),inactive,inactive,inactive,inactive,-2.16% (inactive),–,inactive,inactive,inactive,-10.5% (inactive)
NC(=O)c1ccccc1[N+](=O)[O-],-9.31,inactive,inactive,3.46,0.827% (inactive),5.01% (inactive),inactive,inactive,-0.853% (inactive),-0.661% (inactive),inactive,inactive,inactive,–,-0.127% (inactive),-0.939% (inactive),inactive,inactive,inactive,-0.414% (inactive)
N#CC1(O)CCCCC1,4.69,inactive,inactive,-4.06,2.71% (inactive),-16% (inactive),inactive,inactive,0.526% (inactive),-2.59% (inactive),inactive,inactive,inactive,inactive,2.1% (inactive),-1.44% (inactive),inactive,inactive,inactive,5.72% (inactive)
Nc1cccc(S(=O)(=O)O)c1,8.69,inactive,inactive,-5.6,16.1% (inactive),-28.7% (inactive),inactive,inactive,-1.01% (inactive),-0.968% (inactive),inactive,inactive,inactive,–,-0.739% (inactive),-1.84% (inactive),inactive,inactive,inactive,8.17% (inactive)

# Source: PubChem BioAssay (NCATS)
